JMJD2A Tudor inh: blocks the human JMJD2A Tudor domain; O75164; AlphaScreen JMJD2A-Tudor / H3K4me3 peptide binding; Potency, µM (titrated, usually from 114 µM), for the others: top-dose activity change, negative = inhibition, most hits filed as inhibitors; 4.4% of 390,000 active; note: % is set by controls: 0 for no effect and ±100 for the full control effect; nearly all actives have a fitted effect of over 50% in size
GLS inhibitor: glutaminase GLS (human) inhibition. O94925. GLS enzymatic activity, qHTS titration. Potency, µM (highest dose often 45.5 µM), without a hit: top-dose activity change, negative = inhibition, hits mostly inhibitors. 0.21% of 410,000 active. AID 624170; note: % is set by controls: 0 for no effect and ±100 for the full control effect
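hKGA in 45 mM KH2PO4 pH 8.2, 0.02% Tween-20 with pin-transferred compounds; 1 mM L-glutamine (stock) plus glutamate oxidase/HRP/Amplex Red coupling added. Fluorescence read initially and after 30 min at RT.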
BAZ2B inh: blocks human BAZ2B | Q9UIF8 | AlphaScreen BAZ2B-H3K14Ac peptide displacement | Potency, µM (series often up to 114 µM), without a hit: at the highest dose activity change, negative = inhibition, usual class: inhibitors | 4.4% of 360,000 active; note: % is set by controls: 0 for no effect and ±100 for the full control effect; nearly all actives have a fitted effect of over 60% in size
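Inhibition is scored as reduced AlphaScreen emission. The BAZ2B/b-H3(5-23)K14Ac complex (50 nM each) in PBS pH 7.4, 0.01% Tween-20 meets compound (up to 110 uM) for 30 min at RT before bead addition.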
G9a block: G9a (human) methyltransferase inhibition | G9a H3K9 monomethylation, AlphaScreen, 2 h | Potency, µM (doses to about 102 µM), for inactives: top-dose activity, negative = inhibition, usual class: inhibitors | 8.8% of 350,000 active | AID 504332; note: % is set by controls: 0 for no effect and ±100 for the full control effect; nearly all actives have a fitted effect of over 75% in size
Target sequence (Q96KQ7 913-1193 limits assumed): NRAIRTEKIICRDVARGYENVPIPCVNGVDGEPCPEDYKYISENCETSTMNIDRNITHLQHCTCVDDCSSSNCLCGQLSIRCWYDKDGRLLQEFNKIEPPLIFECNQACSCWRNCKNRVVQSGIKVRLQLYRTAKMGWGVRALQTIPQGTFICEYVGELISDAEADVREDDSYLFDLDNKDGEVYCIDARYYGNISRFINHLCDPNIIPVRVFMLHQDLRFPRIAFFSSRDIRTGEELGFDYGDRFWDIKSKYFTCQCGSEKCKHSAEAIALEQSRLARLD
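Quantitative HTS format: methyltransferase activity on a biotin-tagged H3K9 peptide is measured by AlphaScreen, using a rabbit anti-monomethyl-H3K9 antibody with streptavidin donor and anti-IgG acceptor beads. Final levels are 20 nM enzyme, 500 nM peptide, 20 uM SAM; 2 h RT.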
HP1b binding inh: inhibitors of HP1-beta chromodomain binding to methylated histone tails. P83916. AlphaScreen HP1-beta / biotin-H3K9me3 peptide binding. 0.56% of 390,000 active. Potency, µM (series often up to 114 µM), inactives show at the highest dose activity change, negative = inhibition, most hits filed as inhibitors; note: nearly all actives have a fitted effect of over 70% in size
Target sequence (P83916 whole entry, looked up): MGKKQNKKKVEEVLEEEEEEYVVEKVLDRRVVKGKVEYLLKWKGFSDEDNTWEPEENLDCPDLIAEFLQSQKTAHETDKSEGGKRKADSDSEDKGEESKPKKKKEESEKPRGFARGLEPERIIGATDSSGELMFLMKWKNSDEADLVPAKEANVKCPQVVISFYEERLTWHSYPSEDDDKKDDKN
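AlphaScreen: HP1-beta (50 nM) preformed 30 min with biotin-H3(1-18)K9me3 peptide (50 nM) in PBS pH 7.4, 0.01% Tween-20. Compound added for 30 min at RT, then streptavidin donor/nickel chelate acceptor beads (10 ug/mL) for 30 min.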
L3MBTL1 block: inhibitors of human L3MBTL1. Q9Y468. AlphaScreen L3MBTL1–H3K9me1 peptide binding. Potency, µM (highest dose often 57.1 µM), for inactives: at the top dose activity, negative = inhibition, hits mostly inhibitors. 0.66% of 230,000 active; note: % is set by controls: 0 for no effect and ±100 for the full control effect; nearly all actives have a fitted effect of over 60% in size
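First, the protein-peptide complex forms for 30 min at room temperature (L3MBTL1 50 nM, biotinylated H3K9me1 peptide 75 nM). Next, compounds are pin-transferred and incubated 30 min. Finally, AlphaScreen beads are added and read after 30 min.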
* = called active by the depositor; ? = inconclusive; / = not tested or not shown; [ ] = another dose, or the depositor's remark. Hits are enriched below; roughly 10% of the tested compounds scored in any of these assays. Calls come from the whole dose curve; as a rule, active = well fitted curve in the direction sought with a large enough effect; inconclusive = small, poorly fitted or top-dose-only effect, or another doubt; inactive = no such curve, though single readings can be large; an effect the other way counts as inactive or inconclusive. Potency is the fitted concentration of half-maximal effect.

SMILES | JMJD2A Tudor inh | GLS inhibitor | BAZ2B inh | G9a block | HP1b binding inh | L3MBTL1 block
CC(=O)c1c(C)[nH]c(C(=O)N2CCCCCC2)c1C | -35.1%[11.4 µM] | ? | 50.1µM* | 35.0%[0.501 µM] | ? | -6.8%
COc1cccc(-n2c(=O)c3sccc3n(Cc3cc(=O)n4cc(Cl)ccc4n3)c2=O)c1 | -9.2% | -5.1% | -6.1% | 9.5%[59 µM] | 12.9% | /
COc1cccc(-n2c(Cc3cc(=O)[nH]c(=O)[nH]3)nnc2SCc2cccnc2)c1 | -2.8% | 1.0% | 14.7% | 50.1µM* | 69.5% | -0.4%
CC(C)(C)NC(=S)NCCc1ccccc1 | 2.1%[57.1 µM] | -6.8% | 10.5% | 44.7µM* | 55.7% | 3.6%
Cc1nc(CCNC(=O)CC2C(=O)NCCN2Cc2ccccc2)nc2c1CCC2 (stereo not given) | -25.7% | -1.8% | -34.3% | 50.1µM* | 16.3% | /
COc1cccc(/C=N/n2c(C3CCCCC3)n[nH]c2=S)c1 | 31.6µM* | -17.0% | -33.9% | 2.51µM* | -8.3% | /
COc1cccc(CN2CC(C(=O)NCc3cccc(N4CCCC4)c3)CCC2=O)c1 (stereo not given) | -35.3% | -5.6% | ? | 79.4µM* | 15.7% | /
Cc1cc(/C=C2/SC(=S)N(c3ccc([N+](=O)[O-])cc3)C2=O)c(C)n1-c1cccnc1 | ? | -3.4% | ? | 10µM* | -30.8% | -2.7%
Cc1cc(C)nc(N/N=C/C2=C(N3CCOCC3)C(=C\c3ccc(Cl)cc3)/CC2)n1 | ? | 0.0% | -31.8% | ? | 3.1%[57 µM] | -10.4%
CC(C)CN(CCCNC(=O)c1cc(-c2ccc(Br)s2)nc2ccccc12)CC(C)C | 4.4% | 2.6% | 0.9% | 10.5%[59 µM] | 42.1% | /
Cc1cc(C)cc(NC(=O)C2CCN(c3nc4ccccc4nc3C(F)(F)F)CC2)c1 | -9.1% | -6.0% | 1.3% | 2.4%[59 µM] | 25.3% | /
CCN(CC)c1ccc(NS(=O)(=O)c2ccc3c(c2)oc(=O)n3C)c(C)c1 | ? | 24.4% | -16.1% | 39.8µM* | ? | -29.1%
C=CCSc1nc2ccccc2n1S(=O)(=O)c1ccc(Cl)cc1 | -36.0% | 14.6% | / | / | 22.8% | /
CCCOc1cccc(C(=O)Nc2ccc(-c3nc4ccccc4s3)c(Cl)c2)c1 | -2.4% | -8.1% | 3.7% | ? | 7.2% | /
c1ccc(-c2cn(-c3ccccc3)c3ncnc(NCCCN4CCOCC4)c23)cc1 | ? | -11.3% | ? | ? | -13.7% | /
COc1cccc(CNc2ccc(C(=O)O)cc2)c1OCc1ccccc1 | -1.4% | 2.0% | -22.6% | / | 42.4% | 3.5%
COc1ccc(C(=O)Nc2ccc3oc(-c4cc(Cl)ccc4Cl)nc3c2)cc1Br | ? | 12.6% | -2.2% | -4.4%[59 µM] | 0.8% | /
Cn1nccc1C(=O)Nc1sc2c(c1C#N)CCCC2 | -9.2% | 14.1% | 2.8% | 71.1% | 3.2% | /
O=C(Cn1c(-c2cccs2)cc2ccccc21)NCCCN1CCN(c2ccccc2F)CC1 | -20.1% | 3.2% | -22.9% | -1.7%[59 µM] | 18.3% | /
O=S(=O)(NCc1ccccn1)C(F)(F)F | 5.01µM* | 0.7% | 50.1µM* | / | 36.2% | -17.1%
CC(C)COc1cccc(C(=O)Nc2cc(S(=O)(=O)N3CCOCC3)ccc2N2CCCC2)c1 | -34.6% | 32.1% | / | / | ? | /
C#CCOCCOCCOCCNc1nc(N2CCN(C(=O)[C@H](CO)n3cc([C@@H](N)C(C)C)nn3)CC2)nc(N2CCN(C(=O)[C@H](CO)n3cc([C@@H](N)C(C)C)nn3)CC2)n1 | 79.4µM* | 6.1% | / | / | 22.6% | /
CCn1c(COc2ccccc2)nnc1SCc1ccc(C#N)cc1 | -3.7% | -0.3% | 3.1% | -0.4%[59 µM] | 37.3% | 5.1%
Cc1ccc(CNC(=O)c2sc3nc(C)cc(C)c3c2-n2cccc2)cc1 | -14.6% | -1.1% | ? | -21.5%[59 µM] | 15.6% | /
CCC(CC)C(=O)Nc1ccc2nc(SCC(=O)N3CCOCC3)sc2c1 | -17.5% | -6.1% | -4.6% | -4.3%[59 µM] | 21.1% | /
SMILES | JMJD2A Tudor inh | GLS inhibitor | BAZ2B inh | G9a block | HP1b binding inh | L3MBTL1 block
CCCc1cc(=O)[nH]c(SCC(=O)N2CCN(c3ccccc3)CC2)n1 | -7.3% | -7.0% | -18.8% | 3.1%[59 µM] | 28.0% | /
N=c1c2c(ncn1-c1ccccc1)Oc1ccc3ccccc3c1C2c1ccc2c(c1)CCO2 (stereo not given) | 35.5µM* | / | / | / | / | /
Cc1ccc(OCc2nc(-c3ccc(C(=O)N4CCN(c5ccccc5F)CC4)cc3)oc2C)cc1 | -23.8% | -3.1% | ? | ? | -9.7% | /
COc1ccc(NC(=O)N(CCC(C)C)C(C)c2cccs2)c(OC)c1 (stereo not given) | ? | 3.5% | -16.8% | ? | 25.6% | /
CCOc1ccc(OCCCCn2ccnc2)cc1 | 20µM* | 3.7% | 50.1µM* | ? | ? | -9.4%
O=C(CNc1cccc(S(=O)(=O)N2CCOCC2)c1)N1CCc2ccccc21 | -13.0% | -1.6% | -20.4% | 39.8µM* | 26.6% | -2.0%
CC(C)c1ccc(Nc2nc(CC(=O)O)cs2)cc1 | -31.7% | 1.8% | -29.0% | 39.8µM* | -13.4% | /
CC1CCCN(c2c([N+](=O)[O-])c(=O)oc3ccccc23)C1 (stereo not given) | -7.7% | -0.2% | 7.8% | 44.7µM* | 27.0% | -0.8%
O=C(CCc1ccccc1)Nc1sc2c(c1C(=O)O)CCCC2 | -19.5% | 3.7% | / | / | 21.3% | /
Cn1c(Cc2ccccc2)n[nH]c1=S | 28.2µM* | 1.8% | 4.6% | 10µM* | 35.6% | 0.0%
O=C(CSc1ccccc1C(=O)N1CCN(c2ccccc2)CC1)N1CCCC1 | 2.7% | 1.9% | -5.1% | 12.6µM* | 42.8% | 0.8%
COc1ccccc1NC(=O)Cn1c(=O)c(CNc2ccc(C)cc2)cc2cc3c(cc21)OCCO3 | ? | ? | ? | ? | -12.5% | /
CC(=O)NC1=C(Nc2ccc(N(C)C)cc2)C(=O)c2ccccc2C1=O | ? | 15.1% | 39.8µM* | 31.6µM* | ? | /
Nc1nc(CN2CCCCCC2)nc(Nc2ccc(F)cc2)n1 | 79.4µM* | 8.3% | 7.08µM* | 10µM* | 18.7% | /
Cc1ccc(C)c(-n2c(-c3cccnc3)n[nH]c2=S)c1 | 22.4µM* | 15.3% | ? | 31.6µM* | 7.7% | 3.6%
Cc1ccc(/C=N/n2c(-c3cccs3)n[nH]c2=S)cc1 | 50.1µM* | -15.5% | -26.0% | 0.447µM* | 5.0% | -4.2%
CN1CCN(S(=O)(=O)c2cccc(C(=O)Oc3ccc(C(C)(C)C)cc3)c2)CC1 | ? | -3.4% | ? | 50.1µM* | -9.4% | -4.7%
O=S(=O)(/N=C(/NC(=S)Nc1ccccc1)c1ccccc1)c1ccc(Cl)cc1 | -31.5% | 3.5% | -23.2% | 11.2µM* | ? | /
COC(=O)[C@@]1(Cc2ccc(OC)cc2)[C@H]2c3cc(C(=O)N4CCCC4)n(CCc4c[nH]c5ccc(O)cc45)c3C[C@H]2CN1C(=O)c1ccccc1 | / | / | ? | 50.1µM* | / | -9.4%
COc1ccc(-c2noc(CSc3nnc(Cc4ccccc4)n3-c3ccc(F)cc3)n2)cc1 | -15.6% | -11.3% | -18.3% | -6.9%[59 µM] | 32.3% | /

Source: PubChem
